Results on 40 molecules are retold here after PubChem BioAssay (EPA / NIEHS).

Each structure is given as a SMILES string. Inconclusive results are not listed. The source made the active and inactive calls. How the source made its calls: active means hit-call score of the fitted dose curve at least 0.9, where 1 is the maximum; inconclusive means response in the unintended direction; inactive means score below 0.9.

Chain of Nuclear receptor subfamily 4 group A member 2 (Homo sapiens) (P43354 whole entry, looked up): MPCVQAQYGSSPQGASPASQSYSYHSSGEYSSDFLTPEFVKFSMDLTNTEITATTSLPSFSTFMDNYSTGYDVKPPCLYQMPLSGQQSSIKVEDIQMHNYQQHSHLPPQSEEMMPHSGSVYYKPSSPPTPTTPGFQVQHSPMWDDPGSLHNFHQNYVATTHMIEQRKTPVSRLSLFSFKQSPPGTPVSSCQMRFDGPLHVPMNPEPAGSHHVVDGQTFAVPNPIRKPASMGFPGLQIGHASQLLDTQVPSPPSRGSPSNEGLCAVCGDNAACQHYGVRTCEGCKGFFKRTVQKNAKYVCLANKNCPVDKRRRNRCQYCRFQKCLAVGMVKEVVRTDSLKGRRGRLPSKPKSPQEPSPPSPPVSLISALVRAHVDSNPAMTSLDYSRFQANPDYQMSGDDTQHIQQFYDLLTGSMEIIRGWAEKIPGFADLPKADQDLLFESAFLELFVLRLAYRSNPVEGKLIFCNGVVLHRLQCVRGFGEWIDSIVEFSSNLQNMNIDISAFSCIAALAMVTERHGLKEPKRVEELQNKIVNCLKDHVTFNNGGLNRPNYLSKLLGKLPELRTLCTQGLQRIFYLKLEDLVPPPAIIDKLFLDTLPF

This assay concerns the target Nuclear receptor subfamily 4 group A member 2 (Homo sapiens) (UniProt P43354). The experiment in a line: ATG_NURR1_TRANS: Attagene TRANS-FACTORIAL HepG2 Assay for human Nuclear Receptor Related Protein 1 (NURR1) (AID 2282985). As to conditions: HepG2 Attagene TRANS reporter, mRNA readout. Here is the method:
ATG_TRANS is a cell-based, multiplexed-readout assay that uses HepG2, a human liver cell line, with measurements taken at 24 hours after chemical dosing in a 24-well plate.ATG_NURR1_TRANS is one of 30 assay component(s) measured or calculated from the ATG_TRANS assay. It is designed to make measurements of mRNA induction, a form of inducible reporter, as detected with fluorescence intensity signals by Reverse transcription polymerase chain reaction (RT-PCR) and Capillary electrophoresis technology.Data from the assay component ATG_NURR1_TRANS was analyzed into 1 assay endpoint. This assay endpoint, ATG_NURR1_TRANS, was analyzed in the positive analysis fitting direction relative to DMSO as the negative control and baseline of activity. Using a type of inducible reporter, measures of mRNA for gain-of-signal activity can be used to understand the reporter gene at the transcription factor-level as they relate to the gene NR4A2. Furthermore, this assay endpoint can be referred to as a primary readout, because this assay has produced multiple assay endpoints where this one serves a reporter gene function. To generalize the intended target to other relatable targets, this assay endpoint is annotated to the nuclear receptor intended target family, where the subfamily is orphan.
Human liver HepG2 cells are transiently transfected with multiple reporter transcription units (MRTUs) in 6-well plates using FuGene 6 reagent (Roche; 3 ml FuGene/1 mg DNA). The MRTU constructs are regulated by a cis-regulating element (promoter). […] A major difference between the CIS and TRANS system is that in CIS activities of endogenous TFs are measured, whereas the TRANS assay evaluates changes in activities of exogenous, chimeric NR-Gal4 proteins. […] At the end of 24 hour incubation, total RNA was isolated using TriZol reagent (Invitrogen). The isolated RNA is then reverse-transcribed using oligo(dT) primer and Mo-MLV reverse transcriptase (Invitrogen) with DNAse I (Ambion) treatment for 30 min. The one-tenth of the produced cDNA was amplified by PCR using Taq DNA polymerase (Invitrogen) and two reporter sequence-specific primers. The PCR products were fluorescently labeled by primer extension with 6-arboxyfluorescein (6-FAM) 5'-labeled reporter sequence-specific primer (2 min at 95 C, 20 s at 68 C and 10 min at 72 C) and these products were digested with 5U of HpaI (New England Biolabs) for 2h at 37 C. The fragments were purified using Qiaquick PCR columns (Qiagen), analyzed on an ABI 3130xL genetic analyzer (Applied Biosystems) with peak positions identified by using a set of X-rhodamine (ROX)-labeled MapMarker1000 molecular weight standards (BioVentures). The raw capillary electrophoresis data was processed using Attagraph software (Attagene).
For `CC(=O)OC1C2(C)CCC(C2)C1(C)C` (stereo not given), the call was inactive.

Take `C=C(C)C(=O)OCC(C)C`: the result was inactive.

Take `C=C[Si](C)(C)O[Si](C)(C)C=C`: the molecule was classed as inactive.

As to `CCCCCCCC/C=C\CCCCCCCC(=O)O`, the outcome was inactive.

In the case of `CC(C)(C)C(=O)C=Cc1ccc(Cl)cc1`, the molecule was called inactive.

As to `C=C(C)C(=O)OCCO`, the outcome was inactive.

Regarding `CN(C)c1ccc(C(=N)c2ccc(N(C)C)cc2)cc1`, the result was inactive.

For `CC1=Nc2ccc3ccccc3c2C1(C)C`, the result was inactive.

Consider `CC(C)c1ccc(C=O)cc1`, for which the result was inactive.

With `Cc1cc(C)c(C)c(C)c1`, the molecule was classed as inactive.

Turning to `CCO[Si](CCCN=C=O)(OCC)OCC`, the outcome was inactive.

On to `O=C1CCCCCN1SSN1CCCCCC1=O`, for which the outcome was inactive.

Consider `C=C[C@](C)(O)CC[C@@H]1[C@@]2(C)CCCC(C)(C)[C@@H]2CC[C@@]1(C)O`, for which the outcome was inactive.

Take `O=C(c1ccccc1)c1ccc(O)c(O)c1O`: the molecule was called inactive.

Regarding `CCCCCCC(O)CO` (stereo not given), the outcome was inactive.

Usually AC50 stands for the concentration at which the activity in the assay is half-maximal. For `CC(C)c1ccc2c(C(C)C)cc(C(C)C)c(S(=O)(=O)O)c2c1`, the half-maximal activity concentration (AC50) is 48 µM (active).

Take `CNC(=S)NN`: the molecule was classed as inactive.

As to `COc1ccc(NC(C)=O)cc1N`, the outcome was inactive.

For the molecule `COC(=O)c1ccccc1OC`, the call was inactive.

On to `CCCCC/C=C\C/C=C\CCCCCCCC(=O)OC`, for which the molecule was called inactive.

Consider `[Cl][Nd]([Cl])[Cl]`, for which the outcome was inactive.

On to `C(=CC=Nc1ccccc1)C=CNc1ccccc1`, for which the molecule was called inactive.

As to `COc1cc(C)ccc1C(C)C`, the result was inactive.

`O=C(O)c1cc2ccccc2nc1C(=O)O`: the outcome was inactive.

As for `Cc1ccc(N/N=c2\c(=O)cc/c(=N/Nc3ccc(S(=O)(=O)O)cc3)c2=O)c(C)c1`, the molecule was called inactive.

As for `c1ccc2c(c1)ccc1cc3c(ccc4ccccc43)cc12`, the molecule was classed as inactive.

As for `O=C1CCCC1`, the call was inactive.

Take `CCOC(F)(F)C(F)(F)C(F)(F)C(F)(F)F`: the result was inactive.

Regarding `O=Nc1ccc(O)cc1`, the result was inactive.

Consider `OCCN(CCO)c1ccccc1`, for which the molecule was classed as inactive.

For `CCCCCCCCCCCCCCCCCC#N`, the molecule was called inactive.

For `CCC(=O)Oc1ccc(/C(CC)=C(\CC)c2ccc(OC(=O)CC)cc2)cc1`, the AC50 was 26.1 µM (active).

In the case of `CCN(Cc1cccc(S(=O)(=O)O)c1)c1ccc(C(=C2C=CC(=[N+](CC)Cc3cccc(S(=O)(=O)[O-])c3)C=C2)c2ccccc2)cc1`, the result was inactive.

In the case of `COC(=O)c1ccc2cc(C(=O)OC)ccc2c1`, the outcome was inactive.

Regarding `Cc1cc(=O)n(-c2ccccc2)n1C`, the call was inactive.

In the case of `CCCCCc1ccc(Cl)cc1`, the outcome was inactive.

Turning to `CC(C)C(=O)C(C)C`, the call was inactive.

Take `O=C(Oc1ccccc1)c1ccc2ccccc2c1O`: the molecule was classed as inactive.

Regarding `C1CN(SSN2CCOCC2)CCO1`, the molecule was classed as inactive.

On to `CCCOC(=O)CCCCC(=O)OCCC`, for which the call was inactive.
